This is an account of results in PubChem BioAssay.

A short description of experiment [1]: A549 cell viability effects, profiling panel, calcein-AM fluorescence, 48 h, basal (AID 1162). Note: test concentration not given here. Conditions: higher = more signal.
The nature of experiment [2]: adipocyte viability effects, profiling panel, cell-based, 3T3-L1 adipocytes, calcein-AM fluorescence, 48 h, basal (AID 1163). Note: test concentration not given here. Conditions: 3T3-L1 adipocytes viability, higher = more signal.
The nature of experiment [3]: HepG2 cell viability effects, profiling panel, calcein-AM fluorescence, 48 h, basal (AID 1164). Note: test concentration not given here. Conditions: higher = more signal.
Experiment [4] is described as follows: MM1S cell viability effects, profiling panel, calcein-AM fluorescence, 48 h, basal (AID 1165).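 Note: viability of MM1S multiple myeloma cells under basal unstimulated conditions; test concentration not given here.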 Conditions: higher = more signal.
Experiment [5] can be described thus: basal RPMI8226 viability, no added stimulus, profiling panel, cell-based, calcein-AM fluorescence, 48 h, PK04 Diversity Set (AID 1166).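 Note: cells grown under basal conditions without added stimulus; test concentration not given here.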 The following applies: RPMI8226 myeloma viability, higher = more signal.
Experiment [6] can be described thus: basal HepG2 mitochondrial membrane potential changes, profiling panel, cell-based, JC-1 fluorescence, 24 h, 100 nL compound (AID 1167). Note: test concentration not given here. The following applies: higher = more signal.
Experiment [7] can be described thus: basal 3T3-L1 adipocyte mitochondrial potential changes, profiling panel, cell-based, JC-1 fluorescence, 3T3-L1 adipocytes, 24 h, 100 nL compound (AID 1168). Note: test concentration not given here. The following applies: JC-1 mitochondrial fluorescence, higher = more signal, called active from +8 up or from −8 down.
The nature of experiment [8]: basal RPMI8226 mitochondrial membrane potential changes, profiling panel, cell-based, JC-1 fluorescence, 24 h, 100 nL compound (AID 1169). Note: test concentration not given here. Conditions: RPMI8226 myeloma, JC-1 mitochondrial potential fluorescence, higher = more signal.
The nature of experiment [9]: basal MM1S mitochondrial membrane potential changes, profiling panel, cell-based, JC-1 fluorescence, 24 h, 100 nL compound (AID 1170). Note: test concentration not given here. Conditions: higher = more signal.
Experiment [10] is described as follows: A549 lung cancer cell viability effects, profiling panel, resazurin fluorescence, 24 h, PK04 Diversity Set (AID 1171). Note: test concentration not given here. Conditions: higher = more signal, called active from +8 up or from −8 down. On the technique in general: Alamar Blue is a resazurin reagent that responds to reducing activity.
Experiment [11] is described as follows: HepG2 liver cancer cell viability effects, profiling panel, resazurin fluorescence, 24 h, PK04 Diversity Set (AID 1172). Note: test concentration not given here. The following applies: higher = more signal.
Experiment [12] can be described thus: basal S. cerevisiae growth modulation, no modifier, primary screen, OD600, strain BY4716, 24 h, basal condition (AID 1173). Conditions: OD600, 24 h, higher = more signal, called active from +8 up or from −8 down.
Experiment [13] in a line: MM1S myeloma cell viability, profiling panel, resazurin fluorescence, basal, 24 h, PK04 Diversity Set (AID 1174). Note: test concentration not given here. The following applies: higher = more signal, called active from +8 up or from −8 down.
Experiment [14] addresses Dihydroorotate dehydrogenase (quinone), mitochondrial (Plasmodium falciparum (isolate 3D7)) (UniProt Q08210). As to the kind of experiment: PfDHODH enzyme inhibitors, primary screen, biochemical, C-terminal His tag, absorbance 600 nm (AID 1175).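 Note: recombinant parasite enzyme with a five histidine tag at its C terminus; test concentration not given here.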 The following applies: DCIP absorbance 600 nm, higher = more signal, called active from +8 up or from −8 down.
The nature of experiment [15]: P. aeruginosa biofilm formation inhibitors, primary screen, strain PAO1, LB-PBS medium, absorbance 600 nm (AID 1176). Note: test concentration not given here. Conditions: P. aeruginosa PAO1 growth/biofilm, A600, 12 h; higher = more signal.
Experiment [16] is described as follows: S. cerevisiae RM11-1a growth modifiers, primary screen, strain RM11-1a, OD600, basal, 24 h (AID 1177).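 Note: cultures grown under basal conditions with no added stressor; test concentration not given here.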 Conditions: OD600, 24 h, higher = more signal, called active from +8 up or from −8 down.
Experiment [17] can be described thus: E. coli acrAB mutant growth effects, primary screen, E. coli filamentation inducers, strain DRC39, OD650, 24 h (AID 1178).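 Note: growth measured as culture turbidity by optical density at 650 nm; test concentration not given here.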 Conditions: higher = more signal, called active from +8 up or from −8 down.
Experiment [18] in a line: E. coli acrAB mutant growth effects, primary screen, E. coli filamentation inducers, strain DRC39, OD650, 48 h (AID 1179).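 Note: screen aims at cell division blockers that make cells filament.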 The following applies: E. coli DRC39 delta-acrAB growth, higher = more signal, called active from +8 up or from −8 down.
Experiment [19] is described as follows: RPMI8226 myeloma cell viability, profiling panel, resazurin fluorescence, basal, 24 h, PK04 Diversity Set (AID 1180).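 Note: RPMI8826 multiple myeloma cell line at 5000 cells per well; test concentration not given here.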 The following applies: higher = more signal.
For experiment [20], the target named is E3 ubiquitin-protein ligase XIAP (Homo sapiens) (UniProt P98170). As to the kind of experiment: XIAP binders, primary screen, biophysical, small-molecule microarray, fluorescence 635 nm (AID 1181).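 Note: score merges 667 nm emission and signal to noise over triplicate slides.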 Conditions: small-molecule microarray binding, higher = more signal.
Sequence of E3 ubiquitin-protein ligase XIAP (Homo sapiens) (P98170 whole entry, looked up): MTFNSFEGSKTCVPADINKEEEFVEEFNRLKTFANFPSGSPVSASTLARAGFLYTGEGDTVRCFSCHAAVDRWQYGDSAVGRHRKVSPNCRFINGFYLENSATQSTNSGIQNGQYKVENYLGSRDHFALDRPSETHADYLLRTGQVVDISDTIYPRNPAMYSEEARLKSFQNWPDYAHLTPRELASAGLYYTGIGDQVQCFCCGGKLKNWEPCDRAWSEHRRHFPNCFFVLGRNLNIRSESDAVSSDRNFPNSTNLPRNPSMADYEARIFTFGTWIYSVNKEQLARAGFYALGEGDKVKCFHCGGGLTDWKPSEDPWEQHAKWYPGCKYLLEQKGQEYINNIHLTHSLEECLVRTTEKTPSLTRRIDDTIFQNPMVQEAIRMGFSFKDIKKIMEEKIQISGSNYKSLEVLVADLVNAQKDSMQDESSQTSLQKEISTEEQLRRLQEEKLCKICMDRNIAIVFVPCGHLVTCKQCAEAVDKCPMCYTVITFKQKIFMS

The source made the active and inactive calls. Unless noted, the rule behind the calls is not given here.

Sequence of Dihydroorotate dehydrogenase (quinone), mitochondrial (Plasmodium falciparum (isolate 3D7)) (Q08210 whole entry, looked up): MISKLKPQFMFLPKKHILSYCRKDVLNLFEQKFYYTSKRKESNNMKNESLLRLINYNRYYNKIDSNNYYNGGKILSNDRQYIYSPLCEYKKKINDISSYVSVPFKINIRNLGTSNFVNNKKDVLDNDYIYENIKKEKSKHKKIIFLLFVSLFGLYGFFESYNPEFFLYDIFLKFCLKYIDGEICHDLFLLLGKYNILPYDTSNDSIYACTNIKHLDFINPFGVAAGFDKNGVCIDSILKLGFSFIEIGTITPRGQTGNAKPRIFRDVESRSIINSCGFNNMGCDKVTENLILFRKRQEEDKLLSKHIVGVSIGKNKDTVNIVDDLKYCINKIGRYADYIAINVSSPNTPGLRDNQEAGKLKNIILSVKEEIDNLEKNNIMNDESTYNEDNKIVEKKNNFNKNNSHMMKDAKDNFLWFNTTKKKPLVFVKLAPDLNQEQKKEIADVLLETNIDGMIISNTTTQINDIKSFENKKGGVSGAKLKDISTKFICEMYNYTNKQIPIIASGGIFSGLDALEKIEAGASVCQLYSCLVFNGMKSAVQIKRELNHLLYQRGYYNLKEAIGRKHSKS

Consider `CC(C)NC(=O)[C@@]1(C)c2ccccc2C(=O)N(Cc2cc(C(F)(F)F)cc(C(F)(F)F)c2)[C@H]1c1ccc(CO)cc1`, for which the z-score was 1.25 in [1]; -0.562 in [2]; 0.481 in [3]; -0.137 in experiment [4]; -0.825 in [5]; 0.718 in experiment [6]. Also, the z-score in [7] was 0.468 (inactive); in experiment [8], -0.382; in [9], -0.527; in experiment [10], -0.558 (inactive); in [11] it was 0.121; in experiment [12], 0.0934 (inactive). The z-score in experiment [13] is -1.21 (inactive); in experiment [15], 0.224 (inactive); in experiment [16], 0.784 (inactive); in [17], 0.162 (inactive); in experiment [18], 0.23 (inactive); in experiment [19], -0.148. Moreover, the values for the composite z-score in experiment [14] and in experiment [20] were 0.356 (inactive) and 0.0868, respectively.
In the case of `COC(=O)[C@@]1(Cc2ccc(F)cc2)[C@H]2c3cc(C(=O)N4CCCC4)n(CCCNc4ncc(C(F)(F)F)cc4Cl)c3C[C@H]2CN1C(=O)c1ccccc1`, the z-score was -0.386 in [1]; -0.68 in experiment [2]; 0.0224 in experiment [3]; -1.48 in experiment [4]; -1.13 in experiment [5]; 1.12 in experiment [6]. For the same molecule, the z-score was -1.8 (inactive) in [7]; -0.501 in experiment [8]; -1.2 in experiment [9]; -0.733 (inactive) in [10]; -0.461 in experiment [11]; 2.05 (inactive) in [12]. Moreover, the z-score was -2.38 (inactive) in [13]; 1.03 (inactive) in experiment [15]; 1.65 (inactive) in [16]; -0.645 (inactive) in [17]; -0.681 (inactive) in [18]; -2.34 in experiment [19]. Further, the composite z-score in experiment [14] was 0.308 (inactive); in [20], 0.426.
Consider `CCCCCCc1nc(-c2cc(C)c(OC)c(C)c2)cc2c1[Si](C(C)C)(C(C)C)OC2`, for which the z-score was -0.194 in [1]; 1.29 in experiment [2]; 0.117 in experiment [3]; -1.12 in experiment [4]; -1.11 in [5]; -0.48 in experiment [6]. Also, the z-score in [7] was -0.385 (inactive); in [8] it was -0.547; in experiment [9], -0.288; in experiment [10] it was 1.1 (inactive); in [11], -0.206; in experiment [12], -1.09 (inactive). Further, the z-score in experiment [13] was 0.401 (inactive); in experiment [15] it was -0.747 (inactive); in experiment [16], -0.493 (inactive); in experiment [17], 0.615 (inactive); in [18], 0.641 (inactive); in [19] it was -0.11. The composite z-score in experiment [14] is -3.17 (inactive); in [20], 0.0537.
`COc1cc(Br)cc(C(O)C2C=CC3C(=O)N(C)C(=O)C3N2N2CCCCC2)c1OC` (stereo not given): the z-score is -1.12 in experiment [1]; -0.456 in experiment [2]; -0.315 in [3]; -1.68 in experiment [4]; -0.18 in experiment [5]; -1.05 in experiment [6]. Besides, the z-score in experiment [7] is -0.535 (inactive); in [8] it was 0.672; in [9] it was -0.129; in experiment [10], -0.318 (inactive); in [11], -1.17; in experiment [12], -1.43 (inactive). The z-score is -1.17 (inactive) in [13]; 0.406 (inactive) in [15]; 1.25 (inactive) in experiment [16]; -0.596 (inactive) in experiment [17]; -0.683 (inactive) in [18]; -1.07 in [19]. In addition, the figures for the composite z-score in [14] and in experiment [20] were -0.282 (inactive) and 0.0123, respectively.
Take `O=C1C2C=CC(C(O)c3cc(C(F)(F)F)cc(C(F)(F)F)c3)N(n3cnnc3)C2C(=O)N1Cc1ccccc1` (stereo not given): the z-score was -0.416 in [1]; 0.649 in experiment [2]; -0.167 in experiment [3]; 0.0347 in experiment [4]; -1.41 in experiment [5]; -0.605 in experiment [6]. In addition, the z-score is -1.62 (inactive) in experiment [7]; 0.11 in experiment [8]; 0.914 in experiment [9]; -0.226 (inactive) in [10]; -0.064 in experiment [11]; -1.01 (inactive) in [12]. Besides, the z-score in experiment [13] was -0.497 (inactive); in [15], 0.933 (inactive); in experiment [16], 1.09 (inactive); in experiment [17] it was 0.375 (inactive); in experiment [18], 0.589 (inactive); in experiment [19], -0.394. The values for the composite z-score in experiment [14] and in [20] were 0.861 (inactive) and 0.0945, respectively.
`COCCOC(=O)N1C(=O)[C@@]2(c3cc(C#Cc4ccc(OC)cc4)ccc31)[C@H](c1ccccc1OCCO)N1[C@H](c3ccccc3)[C@H](c3ccccc3)OC(=O)[C@H]1[C@@H]2C(=O)NC[C@H](O)c1ccccc1`: the z-score in experiment [1] is -0.796; in experiment [2], 1.02; in experiment [3] it was -0.206; in [4], -0.889; in experiment [5], -2.23; in experiment [6], 0.117. Besides, the z-score in experiment [7] was 3.21 (inactive); in experiment [8], -0.485; in experiment [9] it was -1.26; in experiment [10], -0.762 (inactive); in [11], 0.48; in [12], 2.55 (inactive). For the same molecule, the z-score in experiment [13] is -0.444 (inactive); in [15], 3.27 (inactive); in experiment [16], 3.17 (inactive); in experiment [17] it was 0.418 (inactive); in experiment [18] it was 0.127 (inactive); in experiment [19] it was -0.82. Also, the composite z-score was -1.22 (inactive) in [14] and -0.0421 in experiment [20].
Consider `C=CC[C@@]12N=C(c3ccc(OCCCO)cc3)O[C@@H]1c1ccccc1N(C)C2=O`, for which the z-score in experiment [1] was -0.588; in [2], 0.596; in experiment [3] it was -1.33; in experiment [4] it was -1.79; in [5], -2.61; in [6] it was 0.0239. For the same molecule, the z-score in [7] is 1.51 (inactive); in experiment [8] it was -1.12; in [9], -0.767; in experiment [10] it was -0.0732 (inactive); in experiment [11] it was -0.0241; in experiment [12] it was -0.926 (inactive). In addition, the z-score in experiment [13] is -2.53 (inactive); in experiment [15] it was 0.0684 (inactive); in [16], 1.46 (inactive); in [17], 0.817 (inactive); in experiment [18], 1.18 (inactive); in experiment [19] it was -0.912. Also, the composite z-score in experiment [14] is 0.579 (inactive); in experiment [20] it was 0.368.
Regarding `COc1cc2c(cc1OC)CN(C(=O)[C@H]1[C@@H]3C(=O)O[C@@H](c4ccccc4)[C@@H](c4ccccc4)N3[C@@H](c3ccc(O)cc3)[C@]13C(=O)Nc1ccccc13)CC2`, the z-score in experiment [1] is -0.214; in experiment [2], -0.843; in [3], 0.394; in [4], -0.723; in experiment [5] it was -1.47; in [6], -1.2. The z-score in experiment [7] was 0.977 (inactive); in experiment [8], -0.542; in experiment [9], -0.594; in experiment [10] it was -0.0574 (inactive); in [11], -0.102; in experiment [12], 0.744 (inactive). Besides, the z-score is -0.426 (inactive) in [13]; 1.67 (inactive) in experiment [15]; 1.07 (inactive) in experiment [16]; 0.188 (inactive) in experiment [17]; -0.144 (inactive) in [18]; 0.0788 in experiment [19]. For the same molecule, the composite z-score was 0.806 (inactive) in experiment [14] and 0.188 in experiment [20].
